Compound activity from PubChem.
D2 PAM-1 – human D2 receptor positive allosteric modulation | DiscoveRx D2 beta-arrestin cells, luminescence, 90 min; 100% = 57 uM dopamine signal | AID 624464 | 360,000 tested, 0.23% active | potentiation, % (test concentration not listed) | P14416; in the data active = potentiation above about 50%; inconclusive = mostly about 30% to 49%
Target sequence (P14416 whole entry, looked up): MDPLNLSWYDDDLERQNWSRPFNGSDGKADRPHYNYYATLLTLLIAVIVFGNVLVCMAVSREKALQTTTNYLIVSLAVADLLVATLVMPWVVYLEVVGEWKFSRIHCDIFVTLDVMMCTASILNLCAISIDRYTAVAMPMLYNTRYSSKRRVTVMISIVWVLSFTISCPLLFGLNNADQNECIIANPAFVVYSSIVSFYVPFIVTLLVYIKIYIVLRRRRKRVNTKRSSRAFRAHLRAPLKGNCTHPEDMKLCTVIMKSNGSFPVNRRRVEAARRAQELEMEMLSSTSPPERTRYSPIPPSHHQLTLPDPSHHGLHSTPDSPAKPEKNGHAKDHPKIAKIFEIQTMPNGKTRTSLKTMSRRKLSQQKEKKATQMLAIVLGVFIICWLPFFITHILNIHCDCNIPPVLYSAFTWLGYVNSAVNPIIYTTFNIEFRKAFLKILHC
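D2 cells co-treated with compound plus 50 nM dopamine (EC20) for 90 min at 37 deg C to detect potentiation. Beta-arrestin recruitment was read as enzyme-fragment luminescence after 1 h at ambient temperature. Full response was set by 57 uM dopamine.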
D2 PAM-2 – D2 dopamine receptor (human) potentiation; AID 485347; 340,000 tested, 0.34% active; HEK293 T-REx D2, calcium flux, EC20 dopamine potentiation; potentiation, % at 10 µM; P14416;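 active = potentiation over 3 SD above the plate norm, cut at about 30% in these data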
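Potentiation of an EC20 dopamine calcium response measured kinetically over 180 s, after a preceding 180 s compound-only read flagging agonists. Cells: inducible Hek293 Trex D2 line, 4000/well, cultured overnight at 30 C before dye loading.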
D2 antagonist – antagonists of human D2 dopamine receptor | P14416 | HEK293 TREx D2 cells, calcium flux, dopamine EC80 | inhibition, % at 10 µM | 340,000 tested, 2% active | AID 485344; in the data active = inhibition above about 30%; inactive = below that, where a call was filed
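Read-out: kinetic calcium fluorescence (1 cycle/s) in inducible HEK293 T-REx D2 cells after an EC80 dopamine addition that followed 180 s compound preincubation. Loss of the dopamine response indicates antagonism.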
D2 ag-1 – agonists of human D2 dopamine receptor (beta-arrestin); DiscoveRx PathHunter D2 beta-arrestin, luminescence, 90 min; 100% = 57 uM dopamine signal; activation, % (no concentration beside the values); 360,000 tested, 0.084% active; AID 624465; in the data active = activation above about 40%; inconclusive = between about 15% and that limit
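Agonist mode: compounds alone added to overnight-plated D2 PathHunter cells for 90 min at 37 C, with 57 uM final dopamine (EC100) defining full response. Beta-arrestin recruitment detected by chemiluminescent reagent, read after 1 h at ambient temperature.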
D2 ag-2 – D2 dopamine receptor (human) agonism; HEK293 T-REx D2 cells, calcium flux agonist mode; 340,000 tested, 0.53% active; P14416; activation, % at 2 µM; AID 485358;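 active = activation over 3 SD above normal in the single-dose calcium agonist read, cut at about 30% in these data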
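Agonism is scored from calcium flux in a force-coupled, inducible HEK293 cell line expressing D2, read kinetically for 180 s after compound addition against dopamine controls.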
Of the large screens only hits and unclear results are named; the others gave an inactive call. The list is not random: actives were taken first. Their share in the collection is about 2.4%.

Cc1ccc(C)c(NS(=O)(=O)c2ccc(OCC(=O)N3CCOCC3)cc2)c1	D2 antagonist 32
Cc1[nH]nc2c1C(c1ccc(F)cc1)C1=C(CC(C)(C)CC1=O)N2 (centres undefined)	D2 PAM-2 30
O=C(CCN1CCC(c2ccccc2)C1)c1cccs1 (centres undefined)	none
COc1ccc(OC)c(NC(=O)C(C)N2c3cccc4cccc(c34)S2(=O)=O)c1 (centres undefined)	D2 antagonist 33.6
COC(=O)c1ccc(NC(=O)CSc2nc(=O)[nH]c3c2CCCC3)cc1	none (no result: D2 PAM-1, D2 PAM-2, D2 antagonist, D2 ag-1)
CC(C)(C)NC(=O)CN(Cc1ccc2c(c1)OCO2)C(=O)CCC(=O)Nc1nccs1	none
Cc1ccc(C)c(CN2CCC(CNC(=O)Nc3ccc(C)c(C)c3)CC2)c1	none
CN1CCN(C(=O)C2CCN(c3ncnc4c3nc3n4CCCCC3)CC2)CC1	none
CCc1cccc(NC(=O)C2CCCN2S(=O)(=O)c2ccc3nc(-c4ccccc4)[nH]c3c2)c1 (centres undefined)	none (no result: D2 PAM-1, D2 antagonist, D2 ag-1)
Cc1cc(C)nc(/N=C(\N)Nc2ccc(-c3ccccc3)cc2)n1	none
O=C(Cn1cc(/C=N/O)c2ccccc21)N1CCOCC1	D2 antagonist 39
CCOC(=O)C1CCCN(C(=O)c2cc(Cl)ccc2Cl)C1 (centres undefined)	D2 antagonist 31
O=C(Cn1c(=O)[nH]c2ccccc2c1=O)N1CCN(Cc2ccc3c(c2)OCO3)CC1	none
Nc1nc(N)nc(-c2cccc(Cl)c2)n1	D2 antagonist 32.1
O=C(CCc1nc2ccccc2c(=O)[nH]1)Nc1ccc(N2CCCCC2)cc1	D2 antagonist 77
CCc1ccccc1NC(=O)CN(c1ccccc1)S(=O)(=O)c1ccsc1C(=O)OC	none (no result: D2 PAM-1, D2 antagonist, D2 ag-1)
Cc1nc2ccccc2c(C)c1C(=O)c1ccccc1	D2 antagonist 30
CCCCN(C)CCNC(=O)c1ccc2c(=O)n(CCc3ccccc3)c(=O)[nH]c2c1	none (no result: D2 PAM-1, D2 antagonist, D2 ag-1)
Cc1oc2ccc(O)c(CN(C)Cc3ccccc3)c2c1C(=O)Nc1cccc(Cl)c1C	none (no result: D2 PAM-1, D2 antagonist, D2 ag-1)
CCOc1ccc(CCNC(=O)c2ccc3c(c2)N(Cc2ccccc2F)C(=O)c2ccccc2S3=O)cc1OCC (centres undefined)	none (no result: D2 PAM-1, D2 antagonist, D2 ag-1)
COc1ccc2[nH]c3c(c2c1)CCN1C(=O)N([C@@H](C)C(=O)NC2CC2)C(=O)[C@]31C	D2 ag-2 30.4
N#C/C(=C\c1ccncc1)c1nc2ccccc2[nH]1	none
CCN(C1CCCCC1)S(=O)(=O)c1ccc(S(=O)(=O)NCCc2ccncc2)cc1	D2 antagonist 32
Cn1nnc(NC(=S)NC(=O)c2cc(Cl)ccc2Cl)n1	D2 antagonist 30.6
Oc1ccccc1N1CCN(c2ncnc3scc(-c4ccccc4)c23)CC1	D2 PAM-2 33
CC(C)CC(=O)Nc1ccc(C(=O)CN2CCN(c3ccc(O)cc3)CC2)cc1	D2 PAM-2 31
O=c1[nH]c(/C=C/c2ccc([N+](=O)[O-])cc2)c([N+](=O)[O-])c(=O)[nH]1	D2 PAM-1 52, D2 ag-1 inconclusive
CCOC(=O)c1cccnc1SCc1cc(=O)n2ccccc2n1	none
Cc1c(Cl)cccc1NC(=O)CN1CCN(CCO)CC1	D2 antagonist 31
O=C1C=C(c2ccccc2)OC2(CCCC2)O1	D2 PAM-2 38
O=C(CN1CCN(c2cccc(Cl)n2)CC1)N1CC(O)CO1 (centres undefined)	none
COc1ccc2[nH]c3c(c2c1)CCN1C(=O)N([C@@H](C)C(=O)NCc2ccccc2)C(=O)[C@]31C	D2 ag-2 36.0
CCC1(c2ccc(F)cc2)NC(=O)N(CC(=O)N2CCOCC2)C1=O (centres undefined)	none
COc1ccccc1N(CC(O)Cn1c(C)nc2ccccc21)S(=O)(=O)c1ccccc1 (centres undefined)	none
CC(=O)CC1(O)C(=O)N(Cc2ccccc2)c2ccccc21 (centres undefined)	D2 antagonist 61.4
COc1cccc(CCNC(=O)c2cnc3sc(N4CCCCCC4)nn3c2=O)c1	none (no result: D2 PAM-1, D2 antagonist, D2 ag-1)
O=C(Nc1ccc(S(=O)(=O)Nc2ccccn2)cc1)c1cccc([N+](=O)[O-])c1	D2 antagonist 39
CCc1nn(C(C)C(=O)NCCN2CCN(c3cccc(C)c3C)CC2)c(=O)c2cc3occc3n12 (centres undefined)	D2 antagonist 52
O=C(Nc1ccc(NC(=O)c2cccs2)cc1)c1ccc2c(c1)OCCO2	D2 antagonist 34
Cc1nc(N2CCOCC2)c(C#N)c2c1COC(C)(C)C2	D2 PAM-2 32.6
COc1ccc(CNC(=O)Cn2c(=O)oc3cc(S(=O)(=O)NCc4ccccc4)ccc32)cc1	none (no result: D2 PAM-1, D2 antagonist, D2 ag-1)
CC1CCC(C(C)C)C(OC(=O)COC(=O)c2cc(O)ccc2N)C1 (centres undefined)	D2 PAM-1 93, D2 ag-1 inconclusive
COc1cc(N)c(Cl)cc1C(=O)OCC(=O)NCc1cccs1	none (no result: D2 PAM-2, D2 antagonist, D2 ag-2)
CCOc1ccc(S(=O)(=O)N2CCCCC2)cc1NC(=O)Cc1ccc(OC)cc1	none (no result: D2 PAM-2, D2 antagonist, D2 ag-2)
COC(=O)NC1(C(F)(F)F)C(=O)NC(C)=C1C(=O)OC (centres undefined)	D2 PAM-2 39
CCOc1ccccc1NC(=O)Cn1cc(C(=O)c2ccc(Cl)cc2)c(=O)c2ccc(C)nc21	none (no result: D2 PAM-1, D2 antagonist, D2 ag-1)
Cc1ccccc1CN1CCN(CCCc2ccccc2)C(CCO)C1 (centres undefined)	D2 antagonist 38
CNC(=S)N1CCC(c2nc3ccccc3s2)CC1	D2 antagonist 68.3
Cn1cccc1-c1cc(C(=O)N/N=C/c2ccccc2Cl)[nH]n1	D2 antagonist 88
COc1ccc(NC(=O)/C(Cl)=C(/Cl)S(=O)Cc2ccccc2)cn1 (centres undefined)	D2 antagonist 32
CC(C)CCNC(=O)CN1C(=O)CCn2nc(-c3cn(C)c4ccccc34)cc21	none (no result: D2 PAM-1, D2 antagonist, D2 ag-1)
CC(C)c1ccc(NC(=O)CCNS(=O)(=O)c2cccc3nonc23)cc1	none
CC(C)c1ccc(Nc2cc(C(=O)NC3CCCCC3)c3ccccc3n2)cc1	none (no result: D2 PAM-1, D2 antagonist, D2 ag-1)
COc1cc(OC)cc(N2CCN(S(=O)(=O)c3ccc(-n4cnnn4)cc3)CC2)c1	D2 antagonist 46
COc1ccc2c(c1)C=C(CN1CCC(CO)(CCc3ccccc3)CC1)CO2	D2 antagonist 31
COc1cc(OC)c(C(=O)Oc2ccc3c(c2)OCO3)cc1OC	D2 antagonist 30
CN(C)CCNC(=O)CCCN1C(=O)c2cccnc2Oc2ccc(Cl)cc21	none (no result: D2 PAM-1, D2 antagonist, D2 ag-1)
Cn1c(Cc2ccccc2)nnc1SCC(=O)NC1CC1	none
Cc1cc(C)c2c(n1)nn1c(NCCCN(C)C)cc(C)nc21	D2 PAM-2 34
O=C(Cn1c(SCCOc2ccccc2Cl)nc2ccccc21)N1CCCCC1	none (no result: D2 PAM-1, D2 antagonist, D2 ag-1, D2 ag-2)
CCOC(=O)C1(Cc2ccccc2C)CCCN(C(=O)c2ccccn2)C1 (centres undefined)	none
C=CCNC(=O)c1onc(CSc2ccc(F)cc2)c1C(=O)O	none
